Assay results reported in PubChem BioAssay AID449762 (Southern Research Specialized Biocontainment Screening …, 2010).
About 1,900 (0.58%) of roughly 330,000 compounds were called active. Not shown: some 4% with an inconclusive outcome. The list is a sample of the results. Entries with a potency or affinity are not part of this list. Unmarked numbers belong to inactive results. Cut-off read from the data, not from the text of the source: inconclusive = inhibition above about 70% without an active follow-up result; inactive = below that.

assay: M. tuberculosis growth inhibition, HTS (AID 449762);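 note: bacterial growth assessed after seven days of incubation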; settings: M. tuberculosis H37Rv growth inhibition, 7H9 media; at 25 µM; hits give high values

Compared with O=Cc1ccccc1OS(=O)(=O)c1ccccc1, O=C(Nc1ccccc1)c1ccccc1OS(=O)(=O)c1ccccc1 is higher in inhibition: -6.41% for the first, 0.76% for the second.

First: C/C(=N\NC(=O)CN(c1ccccc1)S(C)(=O)=O)c1ccccc1O
Second: Cc1ccc(N(CC(=O)Nc2cccc(Cl)c2C)S(C)(=O)=O)cc1
The inhibition of the first is lower: -3.69% for the first, 7.2% for the second.

Compared with Cc1cc(OC(C)C(=O)NCC2CCCO2)cc(C)c1Cl (stereo not drawn), Cc1c(C(=O)NCCCN2CCCC2=O)oc2c(Cl)cccc12 is lower in inhibition: 11.1% for the first, -3.89% for the second.

Compared with CCn1cnc2sc(C(=O)N3CCN(c4ccc(OC)cc4)CC3)c(C)c2c1=O, CCn1cnc2sc(C(=O)O)c(C)c2c1=O is higher in inhibition: -8.96% for the first, -6.99% for the second.

Compared with Cc1[nH]n(-c2ccc(Br)cc2)c(=O)c1C=Nc1ccc(S(=O)(=O)Nc2nccs2)cc1, Cc1ccc(-n2[nH]c(C)c(C=Nc3ccc(S(=O)(=O)Nc4nc(C)cc(C)n4)cc3)c2=O)c(C)c1 is lower in inhibition: 68.2% for the first, -3.23% for the second.

Compared with C[C@H](CO)N1C[C@H](C)[C@@H](CN(C)C)Oc2c(NS(=O)(=O)c3ccccc3)cccc2C1=O, C[C@H](CO)N1C[C@H](C)[C@@H](CN(C)Cc2ccncc2)Oc2c(cccc2N(C)C)C1=O is higher in inhibition: 0.58% for the first, 2.32% for the second.

Compared with O=C(NC1CC1)C1CCN(C2CCN(C(=O)/C=C/c3cccs3)CC2)CC1, O=C(NCc1ccccc1Cl)c1cccc(OC2CCN(C(=O)C3CC3)CC2)c1 is higher in inhibition: -5.63% for the first, 5.75% for the second.

Compared with O=C(CNC(=O)c1cccs1)OCc1ccc(Br)cc1, CSc1ccc(Cl)c(C(=O)NNC(=O)c2cccs2)c1 is higher in inhibition: -2.09% for the first, 1.28% for the second.

First: O=C(CCC(=O)N(c1ccc(F)cc1)C(C(=O)NC1CCCC1)c1ccncc1)Nc1cccnc1 (stereo not drawn)
Second: COC(=O)CN(c1ccc(C)cc1)S(=O)(=O)c1ccc(F)cc1
The inhibition of the first is lower: -10.1% for the first, 14.1% for the second.

Going from CC(=O)Nc1ccc(C(=O)CN2C(=O)NC3(CCOc4ccccc43)C2=O)c(F)c1 (stereo not drawn) to COc1ccc(Cl)cc1NC(=O)CN(C)C(=O)Cn1c(=O)oc2ccccc21, the inhibition rises from -3.12% to 1.38%.

Compared with CCCNC(=O)CCn1c(=S)oc2ccccc21, CCCCOC(=O)CCn1c(=S)oc2ccccc21 is higher in inhibition: 2.75% for the first, 23.9% for the second.

First: Cc1ccc(Cl)cc1-n1c(O)c(C=NCCCN2CCOCC2)c(=O)[nH]c1=O
Second: COc1ccc(COC(=O)c2ccc(C)c(S(=O)(=O)N3CCOCC3)c2)cc1F
The inhibition of the first is higher: -2.44% for the first, -4.83% for the second.

First: COc1ccc(C2=CN(Cc3ccccc3)C(c3ccccc3)CC2=O)cc1 (stereo not drawn)
Second: C[n+]1c(-c2ccccc2)cc(-c2ccc(Cl)cc2)cc1-c1ccccc1
The inhibition of the first is lower: -2.25% for the first, -0.15% for the second.

First: Cc1cc(C)c(NC(=O)c2cc3c(nc4sccn43)s2)c(C)c1
Second: Cc1ccc(C)c(NC(=O)c2c(Cl)nc3ccccn23)c1
The inhibition of the first is lower: -18.3% for the first, 10.7% for the second.

First: CCN(C(=O)COC(=O)c1[nH]c(C)c(C(C)=O)c1C)C1CCS(=O)(=O)C1 (stereo not drawn)
Second: COC(=O)C1=C(C)Nc2c(c(=O)n(C)c(=O)n2C)C1c1cccs1 (stereo not drawn)
The inhibition of the first is higher: -10.7% for the first, -11.8% for the second.

Going from O=C(Nc1ccc(N2CCOCC2)cc1)c1ccc([N+](=O)[O-])cc1 to CCn1c2ccccc2c2cc(NC(=O)c3ccc([N+](=O)[O-])cc3)ccc21, the inhibition rises from 1.26% to 9.29%.

First: CCN(CC)CCNC(=O)c1cn(-c2ccccc2)nc1-c1cccs1
Second: CN(C)c1ccc(NC(=O)c2cn(-c3ccccc3)nc2-c2cccs2)cc1
The inhibition of the first is higher: 5.6% for the first, -2.85% for the second.

Going from Cc1oc(-c2cccc(Cl)c2)nc1CSc1nc2c(c(=O)[nH]1)CCC2 to Cc1ccc2c(c1)c1c(n2C)C(=O)CCC1, the inhibition falls from -10.8% to -12%.

First: Cn1c(-c2ccccc2)cnc1NCc1cc(Cl)ccc1O
Second: Cn1c(-c2cccc(Br)c2)cnc1NCc1ccccc1O
The inhibition of the first is lower: 10.7% for the first, 42.5% for the second.

First: Cc1cccc(C)c1N/C=C/c1onc(C)c1[N+](=O)[O-]
Second: Cc1ccc(N/C=C/c2onc(C)c2[N+](=O)[O-])cc1
The inhibition of the first is lower: -4.35% for the first, -2.82% for the second.

Going from COc1ccc(NC(=O)c2ccco2)cn1 to NC(=O)c1ccc(NC(=S)NCc2ccco2)cc1, the inhibition rises from -3.96% to -0.21%.

First: Cn1ccnc1SCC(=O)Nc1ccc(Cl)cn1
Second: Cc1ccc(/C=N/NC(=O)Cc2cccn2C)s1
The inhibition of the first is lower: -1.74% for the first, 4.27% for the second.

Compared with CCCCn1c(SCc2nc3ccccc3s2)nc2cc(S(N)(=O)=O)ccc21, CCCCn1c(SCc2c(C)noc2C)nc2cc(S(N)(=O)=O)ccc21 is lower in inhibition: 1.21% for the first, -4.65% for the second.

Compared with Brc1ccc(-c2nc(-c3ccncc3)no2)cc1, Cc1ccc(-c2nc(-c3ccncc3)no2)cc1 is lower in inhibition: 1.44% for the first, -14.2% for the second.

Going from O=[N+]([O-])c1cccc(-c2nc(-c3ccncc3)no2)c1 to O=[N+]([O-])c1ccc(-c2nc(-c3ccncc3)no2)cc1, the inhibition rises from -2% to 7.86%.

Going from CCn1ccc(C(=O)Nc2ccc3c(c2)CCC3)n1 to O=C(O)c1ccc(Cl)c(NCc2cccnc2)c1, the inhibition rises from -10.2% to -9.94%.

Compared with COc1ccc(/C=N/n2c(C)nc3ccccc3c2=O)cc1OC, COc1ccccc1-n1cc2ccc([N+](=O)[O-])cc2n1 is lower in inhibition: 7.03% for the first, -3.35% for the second.

Going from O=C(NNC(=O)C12CC3CC(CC(C3)C1)C2)c1cnccn1 to O=C(NNC(=O)C12CC3CC(CC(C3)C1)C2)c1ccncc1, the inhibition rises from -6.86% to 2.26%.

First: COc1ccc(CCOC(=O)c2ccc(NC(=O)CC#N)cc2)cc1
Second: COc1ccc(Oc2ccc(/C=C/C(=O)c3ccc(O)cc3)cc2[N+](=O)[O-])cc1
The inhibition of the first is lower: -3.16% for the first, 8.6% for the second.

First: CC(=O)C1=C(C)Nc2ncnn2C1c1ccc(Br)cc1 (stereo not drawn)
Second: COc1ccccc1C1CC(c2ccc(C)cc2)Nc2ncnn21 (stereo not drawn)
The inhibition of the first is higher: 2.48% for the first, -9.91% for the second.

Compared with Cc1nn(CC(=O)Nc2c(C)n(C)n(-c3ccccc3)c2=O)c(C)c1[N+](=O)[O-], CCCc1cc(=O)[nH]c(SCC(=O)Nc2c(C)cccc2C)n1 is higher in inhibition: -2.07% for the first, 0.09% for the second.

First: COc1ccc(NC(=O)CCC(=O)N(Cc2ccc(OC)c(OC)c2)c2nccs2)c(OC)c1
Second: COc1ccc(CCN(C)C(=O)C2CC(=O)N(Cc3ccc(C)cc3)C2)cc1OC (stereo not drawn)
The inhibition of the first is higher: -1.87% for the first, -4.64% for the second.

First: O=c1cc(-c2ccccc2)[nH]c2ccccc12
Second: O=c1nc(-c2ccccc2)c2ccccc2[nH]1
The inhibition of the first is higher: 3.78% for the first, -8.68% for the second.

Compared with c1cc2c(cc1C1CCCCC1)c1c3n2CCN=C3CCC1, O=C(Cc1cccc(NC(=O)C2CCCN(C(=O)C3CCC3)C2)c1)Nc1cccc(C(=O)N2CCCC2)c1 (stereo not drawn) is lower in inhibition: -6.21% for the first, -9.14% for the second.

Going from COc1cccc(OCC(=O)Nc2c3c(nn2-c2ccccc2)CS(=O)(=O)C3)c1 to Cc1noc(C)c1C(=O)OCC(=O)Nc1cc(Cl)ccc1Oc1ccccc1, the inhibition falls from 4.27% to 2.51%.

Compared with CS(=O)(=O)Nc1ccc(C2=NN(C(=O)c3ccccc3)C(c3cccs3)C2)cc1 (stereo not drawn), Cc1cccc(C(=O)N2N=C(c3ccc(NS(C)(=O)=O)cc3)CC2c2cccs2)c1 (stereo not drawn) is lower in inhibition: 26.9% for the first, 2.79% for the second.

Compared with O=C(O)C(O)C(O)C(O)C(O)C(=O)O (stereo not drawn) (tested in a mixture with another compound), COc1ccc(OC)c2c1cc(C(=O)N[C@H](C(=O)N1CCC(C(=O)O)CC1)C(C)C)n2C is lower in inhibition: 3.48% for the first, -15.1% for the second.

Going from CCN(C[C@H]1N[C@@](Cc2ccccc2)(C(=O)OC)[C@H]2C(=O)N(C)C(=O)[C@@H]12)C(=O)Nc1ccc(F)cc1 to COc1ccccc1C1CC(c2ccc(F)cc2)Nc2ncnn21 (stereo not drawn), the inhibition falls from 4.09% to -11.3%.

Going from CN(C)c1ccc(/C=C/C(=O)c2ccccc2)cc1[N+](=O)[O-] to O=C(Nc1ccc([N+](=O)[O-])cc1)c1cccc(S(=O)(=O)Nc2ccccn2)c1, the inhibition falls from 16.9% to -2.42%.

First: COC(=O)c1cccc2c1NC(=O)C2=O
Second: O=C1NC2(Nc3ccccc31)C(=O)Nc1ccc(Br)cc12 (stereo not drawn)
The inhibition of the first is lower: 3.61% for the first, 6.01% for the second.

Compared with Cc1ccc(OCC(=O)N/N=C/C=C/c2ccco2)cc1, CCOC(=O)N/N=C\C=C\c1ccco1 is higher in inhibition: -6.27% for the first, -0.79% for the second.

Compared with Cc1cc(C(=O)NCCC(C)C)c2ccccc2n1, O=[N+]([O-])c1cnc2ccccc2c1 is lower in inhibition: -3.78% for the first, -7.59% for the second.

First: CC(C)(C)c1ccc(OCCNCc2ccccc2)cc1
Second: C[N+](C)(CCOc1ccccc1)Cc1ccccc1 (tested in a mixture with another compound)
The inhibition of the first is higher: 14.6% for the first, -1.38% for the second.

First: CN(Cc1ccco1)C(=O)c1ccc(S(=O)(=O)N2CCCCCC2)cc1
Second: COCCCNC(=O)CN(c1cc(C(F)(F)F)ccc1Cl)S(C)(=O)=O
The inhibition of the first is higher: 2.26% for the first, -8.65% for the second.

First: C[n+]1c(-c2ccccc2)cc(-c2ccc(O)cc2)cc1-c1ccccc1
Second: O=C1Nc2ccc(Br)cc2C1(O)c1ccccc1 (stereo not drawn)
The inhibition of the first is higher: 3.36% for the first, -1.54% for the second.

Going from COC(=O)c1c(C)nn(-c2ccc(OC(F)(F)F)cc2)c1-c1snnc1C to COc1ccc(-n2cc3ccc([N+](=O)[O-])cc3n2)cc1, the inhibition falls from 5.4% to -3.43%.

Molecule O=c1c2c([N+](=O)[O-])cc([N+](=O)[O-])cc2nc2ccccn12 has an inhibition of 4.66%.
